One may read the inhibition as the relative decrease from the control value, in per cent.

The structures appear in SMILES notation. Among all 330,000 compounds or so, about 1,700 (0.52%) were called active. Cut-off read from the data, not from the text of the source: active = inhibition above about 50%; inactive = the rest. The sample as a whole holds a higher share of actives than the screen did.

This assay is described as follows: lowers stimulated NF-kB reporter luminescence – cell-based, uHTS, TCR NF-kB activation inhibitor project, primary screen (AID 435003). The settings on record: Jurkat, PMA/ionomycin-induced NF-kB luciferase reporter, at 4 µM, stronger effect = higher value. (In a reporter assay the amount or activity of a reporter protein is the signal.)
For `COc1ccc(Br)cc1/C=N/NC(=O)c1cccc(S(=O)(=O)N2CCOCC2)c1`, the inhibition was 5.13% (inactive). To `CC(C)CC(=O)Nc1nnc(S(=O)(=O)N(C)c2ccc(Cl)cc2)s1` belongs 1.22% (inactive); to `O=C(NCC#CCSc1nnc(-c2cccc3ccccc23)o1)c1cccs1`, 51.4% (active). To `Oc1c(Br)cccc1/C=N/Nc1c(F)c(F)c(F)c(F)c1F` belongs 2.14% (inactive); to `CC(=O)Nc1ccc(NC(=O)C2CCCN(S(=O)(=O)c3ccc(Cl)cc3)C2)cc1` (stereo not drawn), -4.31% (inactive); to `Cc1cccc(C)c1NC(=O)CNC(=O)C1CCCC1`, -3.97% (inactive). For the compound `COc1cc(NS(=O)(=O)c2ccc3ccccc3c2)c2ncccc2c1`, the inhibition was 66% (active). For `COc1cc(/C=C/C(=O)Nc2ccc(OC)c(S(=O)(=O)N3CCOCC3)c2)ccc1OCC#N`, the inhibition is 6.61% (inactive). To `Cc1ccc(O)c(NC(=O)COc2cc(C)ccc2C)c1` belongs 61.3% (active); to `O=C(CCC1CCN(C(=O)c2cccc(Cl)c2F)CC1)Nc1ccccc1`, 2.28% (inactive); to `C=CCn1c(SCC(=O)NCC2CCCO2)nc2sc(C)c(C)c2c1=O` (stereo not drawn), -2.81% (inactive).

With `O=C(O)c1cc([N+](=O)[O-])c(Nc2cccc3ccccc23)c([N+](=O)[O-])c1`, the inhibition is -10.8% (inactive). To `COC(=O)c1ccccc1NC(=O)CN(Cc1ccccc1)S(C)(=O)=O` belongs 0.443% (inactive); to `O=C(Nc1cccc(S(=O)(=O)N2CCCC2)c1)c1cncc(Br)c1`, 1.27% (inactive). On to `O=C(COCc1cc(-c2ccc3c(c2)OCO3)on1)N1CCN(c2cccc(Cl)c2)CC1`, for which the inhibition was 3.84% (inactive). To `CCCCCCCCn1c2c(c(=N)c3c1CCC3)CCCC2` belongs 89.5% (active); to `COc1ccc(Cc2cc(-c3ccc(F)cc3)n[nH]c2=O)cc1`, -2.24% (inactive).

Consider `CCOc1ccc(N=C2NC(=O)S/C2=C\c2ccc(O)cc2)cc1`, for which the inhibition was 11.9% (inactive). To `O=C(Nc1ccc(Br)cc1)c1cccc(NC(=O)C2C3CC4OC(=O)C2C4C3)c1` (stereo not drawn) belongs -6.94% (inactive); to `CC(C)c1ccc(-c2noc(C3CCCN(S(C)(=O)=O)C3)n2)cc1` (stereo not drawn), -30.6% (inactive); to `Cc1ccc2nc(-c3ccccn3)cc(C(=O)Nc3ccc4c(c3)OCO4)c2c1`, 11.1% (inactive). Consider `C=CCN(c1ccc(C(N)=O)cc1)S(C)(=O)=O`, for which the inhibition is -12.3% (inactive). To `Cn1nccc1C(=O)NC1CCCc2c1cnn2-c1ccccc1F` (stereo not drawn) belongs 62.9% (active); to `CCCC(=O)Nc1nc2ccc(NC(=O)c3c(F)c(F)c(OC)c(F)c3F)cc2s1`, 57.8% (active); to `COc1ccc(C(=O)NCC(=O)N/N=C/c2ccc([N+](=O)[O-])o2)cc1OC`, 8.93% (inactive). To `O=C(CSc1nnc2c(n1)[nH]c1ccccc12)NC1CCCCC1` belongs 21.2% (inactive).

Take `Oc1cccc(/C=N/Nc2ccc(Cl)nn2)c1O`: the inhibition is 54.9% (active). To `CCNC(=O)c1cccc(NC(=O)C2CC(=O)N(CCc3ccccc3)C2)c1` (stereo not drawn) belongs 8.87% (inactive); to `COCc1c(C(=O)N/N=C(\C)c2ccncc2)nnn1-c1nonc1N`, -38.2% (inactive); to `Cc1ccc(CN2CCN(Cc3ccc(OCCO)cc3)CC2CCO)o1` (stereo not drawn), 3.63% (inactive). Regarding `O=C(c1ccc(Cl)s1)N(Cc1nnc(-c2ccccc2Cl)o1)C1CC1`, the inhibition was -18.3% (inactive). With `Cc1ccc(S(=O)(=O)c2nc(-c3cccs3)oc2NCc2cccnc2)cc1`, the inhibition is -3.33% (inactive). To `CC1=C(C(=O)NC2CC(C)(C)Cc3c2cnn3-c2ccc(C)cc2)OCCO1` (stereo not drawn) belongs 4.55% (inactive); to `COc1ccc(S(=O)(=O)Nc2ccc3c(c2)OCO3)cc1Cl`, -1.75% (inactive). To `CC(=O)c1ccc(N2CCN(C(=O)C3CCN(S(=O)(=O)c4ccc5c(c4)CC(C)N5C(=O)C4CC4)CC3)CC2)cc1` (stereo not drawn) belongs -3.75% (inactive); to `COc1cc2c(cc1OC)CN(C(=O)c1ccc(S(=O)(=O)N3CCCCCC3)cc1)CC2`, 12.2% (inactive); to `O=C(NCCOc1ccccc1Cl)C(=O)Nc1ccccc1`, -8.66% (inactive). To `Cc1cc(C(=O)N/N=C/c2ccccn2)c2ccccc2n1` belongs 3.68% (inactive); to `COc1ccc(N2CC(NS(=O)(=O)c3ccc4ccccc4c3)CC2=O)cc1` (stereo not drawn), 4% (inactive). For the compound `O=S(=O)(c1ccc(Sc2nnc3ccccn23)nc1)N1CCOCC1`, the inhibition was -12% (inactive).

Consider `O=c1[nH]snc1-c1c(Cl)cccc1Cl`, for which the inhibition was 11.2% (inactive). To `CCCCC(=O)Nc1ccc2c(c1)C(=O)NC2=O` belongs 7.09% (inactive); to `COc1ccccc1N1CCN(C(=O)c2cc(=O)c3cc(C)ccc3o2)CC1`, 19.9% (inactive); to `COc1ccccc1C1C2=C(COC2=O)Nc2cc3c(cc21)OCO3` (stereo not drawn), 70.3% (active). For `CC(C)c1ccc(S(=O)(=O)N2CCN(C(=O)c3ccc(N4CCCC4)c([N+](=O)[O-])c3)CC2)cc1`, the inhibition is 7.91% (inactive). To `CC[n+]1cc(C)ccc1/C=C/c1ccc(N(C)C)cc1` belongs 84.4% (active); to `CSc1n[nH]c(=S)n1N`, 8.75% (inactive); to `CC(=O)NCC(=O)NC1CCCc2c1cnn2-c1ccccc1F` (stereo not drawn), -8.3% (inactive). To `O=C(NCc1ccccc1)C(=O)NCC1OCCN1S(=O)(=O)c1ccc(Br)cc1` (stereo not drawn) belongs 13.9% (inactive). To `Cc1c(Br)c([N+](=O)[O-])nn1C(C)C(=O)Nc1nccs1` (stereo not drawn) belongs 22.7% (inactive). Take `COc1ccccc1NC1=NC(c2ccc(Cl)cc2)N=C(N)N1` (stereo not drawn): the inhibition is 60.9% (active).

`CC(C)(C)NS(=O)(=O)NC(=O)C1=C(N2CCCC2)COC1=O`: the inhibition is -4.98% (inactive). Regarding `COc1ccc(NC(=O)C(CC(C)C)NS(=O)(=O)c2ccc3c(c2)CCN3C(C)=O)cc1OC` (stereo not drawn), the inhibition was -14% (inactive). To `CC(=O)c1ccc(Oc2cc(C)nc(-n3nc(C)cc3C)n2)cc1` belongs 51.8% (active); to `Cc1onc(-c2ccc(Cl)cc2)c1-c1ccnn1S(=O)(=O)c1ccc(Cl)cc1`, 9.53% (inactive). To `COc1ccc(NC(=O)C(C)N2c3cccc4cccc(c34)S2(=O)=O)c(OC)c1` (stereo not drawn) belongs 21.7% (inactive). To `C[C@@H]1C[C@@H]2O[C@H]2/C=C\C=C\C(=O)Cc2c(Cl)c(O)cc(O)c2C(=O)O1` belongs 56% (active); to `COc1ccccc1N1CCN(S(=O)(=O)c2ccc(Cl)cc2)CC1`, -16.1% (inactive); to `Cc1ccc(S(=O)(=O)NC2CCCCCC2)cc1`, -18.9% (inactive). Turning to `Cc1ccc(C)c(OCC(=O)NNC(=O)C2CCC2)c1`, the inhibition is 0.404% (inactive). To `COc1ccc(OC)c(CCNC(=O)CCn2ccc3cc(S(=O)(=O)N4CCCC4)ccc32)c1` belongs 4.04% (inactive); to `Cc1ccsc1-c1nc(CSCC(=O)NCCN2CCCC2)c(C)o1`, -7.15% (inactive); to `CCN1/C(=C\c2ccc3ccccc3[n+]2CC)Sc2cc(C)ccc21`, 90.1% (active).
